# This is part of a sample that, as a whole, favours compounds with a hit. Of some 79,000 tested, about 15% had one in any assay. Values without a mark were called inactive. Active and inactive are the calls of the source. Rule as the data show it: active = growth inhibition above about 70%; inactive = the rest.
# Key:
# [1] = NCI Yeast Anticancer Drug Screen. Data for the rad52 strain (AID 147);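 also: 0% = growth of vehicle-treated control cultures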; conditions: S. cerevisiae rad52 mutant growth inhibition, stronger effect = higher value
# Procedure, shortened: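 DNA repair-defective yeast; compound exposure; growth scored against vehicle controls.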
# [2] = NCI Yeast Anticancer Drug Screen. Data for the wt1 strain (AID 149);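 also: 0% = growth of vehicle-treated wt1 cultures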; conditions: S. cerevisiae wt1 strain (SPY 50644) growth inhibition, stronger effect = higher value
# Procedure, shortened: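 The wt1 strain was treated with compounds, and growth was compared with vehicle-treated cultures to give inhibition.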
# [3] = NCI Yeast Anticancer Drug Screen. Data for the rad50EPP+ strain (AID 151);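 also: 0% = growth of vehicle-treated control cultures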; conditions: S. cerevisiae rad50 mutant strain, stronger effect = higher value
# Procedure, shortened: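 rad50EPP+ yeast treated with test compounds. Readout: growth vs vehicle control.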
# [4] = NCI Yeast Anticancer Drug Screen. Data for the mgt1 strain (AID 153); conditions: S. cerevisiae mgt1 mutant growth inhibition, stronger effect = higher value
# Procedure, shortened: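 Growth inhibition relative to vehicle controls was scored for the mgt1 yeast strain after compound exposure.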
# [5] = NCI Yeast Anticancer Drug Screen. Data for the rad50 strain (AID 155);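 also: 0% = growth of vehicle-only cultures of the same strain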; conditions: S. cerevisiae rad50 strain growth inhibition, stronger effect = higher value
# Procedure, shortened: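 Cells are treated with compound, grown, and their growth is then scored against vehicle-only cultures of the same repair-deficient yeast strain.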
# [6] = NCI Yeast Anticancer Drug Screen. Data for the mec2-1 strain (AID 157); conditions: S. cerevisiae mec2-1 strain, stronger effect = higher value
# Procedure, shortened: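 Growth inhibition is read against vehicle-treated controls after compound exposure of the mec2-1 yeast strain, which is defective in DNA damage repair or cell cycle control.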
# [7] = NCI Yeast Anticancer Drug Screen. Data for the rad14 strain (AID 159);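 also: 0% = growth of vehicle-treated control cultures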; conditions: S. cerevisiae rad14 strain growth inhibition, stronger effect = higher value
# Procedure, shortened: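 Readout: yeast growth inhibition, referenced to vehicle-only cultures. Strain bears a defined alteration in DNA damage repair.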
# [8] = NCI Yeast Anticancer Drug Screen. Data for the sgs1 mgt1 strain (AID 161);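 also: 0% = growth of cultures given vehicle only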; conditions: S. cerevisiae sgs1 mgt1 strain, stronger effect = higher value
# Procedure, shortened: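 Growth of a repair-deficient yeast mutant was monitored after compound treatment and expressed as inhibition relative to vehicle-treated cultures.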
# [9] = NCI Yeast Anticancer Drug Screen. Data for the cln2 rad14 strain (AID 165);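 also: 0% = growth equal to vehicle treated cultures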; conditions: S. cerevisiae cln2 rad14 strain, stronger effect = higher value
# Procedure, shortened: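 Growth inhibition, relative to vehicle-treated controls, is the read-out. The test organism is a yeast strain with defined genetic alterations, cln2 rad14.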
# [10] = NCI Yeast Anticancer Drug Screen. Data for the bub3 strain (AID 167); conditions: S. cerevisiae bub3 mutant strain, stronger effect = higher value
# Procedure, shortened: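 Part of a panel of yeast mutants defective in DNA damage repair or cell cycle regulation. Each strain is grown with compound, and inhibition is calculated relative to solvent-treated cultures.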
# [11] = NCI Yeast Anticancer Drug Screen. Data for the wt2 strain (AID 169);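 also: 0% = growth of vehicle-treated yeast cultures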; conditions: S. cerevisiae wt2 strain growth inhibition, stronger effect = higher value
# Procedure, shortened: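 Compound exposure of yeast; growth compared with vehicle controls; inhibition reported.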
# [12] = NCI Yeast Anticancer Drug Screen. Data for the mlh1 strain (AID 171);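 also: 0% = growth of vehicle-treated control cultures of the same strain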; conditions: S. cerevisiae mlh1 strain growth inhibition, stronger effect = higher value
# Procedure, shortened: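 Compounds are applied to a genetically altered yeast strain, and its growth is compared with that of vehicle-treated cultures to give percent inhibition.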
# [13] = NCI Yeast Anticancer Drug Screen. Data for the sgs1 strain (AID 173);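 also: 0% = growth of vehicle-only control cultures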; conditions: S. cerevisiae sgs1 mutant, stronger effect = higher value
# Procedure, shortened: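 Compounds applied to genetically altered yeast; growth compared with vehicle-treated cultures to give % inhibition.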
# [14] = NCI Yeast Anticancer Drug Screen. Data for the mlh1 rad18 strain (AID 175); conditions: S. cerevisiae mlh1 rad18 strain growth inhibition, stronger effect = higher value
# Procedure, shortened: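 Cells of a genetically altered yeast strain, deficient in DNA damage repair, were treated with compound. Their growth was then compared with that of vehicle-treated cultures to give inhibition.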
# [15] = NCI Yeast Anticancer Drug Screen. Data for the rad18 strain (AID 177); conditions: S. cerevisiae rad18 mutant growth inhibition, stronger effect = higher value
# Procedure, shortened: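 Compounds are applied to a repair-deficient yeast strain, and growth is compared with that of vehicle-treated cultures to give percent inhibition.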
# [16] = at 5.0 µM (retest, dose inferred, filed as 0.5)
# [17] = at 50.0 µM (retest, dose inferred, filed as 5.0)
structure (smiles),measurement,setting,value
Cc1ccc2c(ccc(/C=C/c3ccc(O)c4ncccc34)[n+]2C)c1,growth inhibition,[1]; at 1.2 µM,17%
same,growth inhibition,[1]; at 3.7 µM,46%
same,growth inhibition,[1]; at 11.0 µM,89% (active)
same,growth inhibition,[1]; at 33.0 µM,94% (active)
same,growth inhibition,[1]; at 100.0 µM,81% (active)
same,growth inhibition,[2]; at 1.2 µM,4%
same,growth inhibition,[2]; at 3.7 µM,30%
same,growth inhibition,[2]; at 11.0 µM,85% (active)
same,growth inhibition,[2]; at 33.0 µM,94% (active)
same,growth inhibition,[2]; at 100.0 µM,81% (active)
same,growth inhibition,[3]; at 1.2 µM,3%
same,growth inhibition,[3]; at 3.7 µM,27%
same,growth inhibition,[3]; at 11.0 µM,60%
same,growth inhibition,[3]; at 33.0 µM,87% (active)
same,growth inhibition,[3]; at 100.0 µM,79% (active)
same,growth inhibition,[4]; at 1.2 µM,8%
same,growth inhibition,[4]; at 3.7 µM,40%
same,growth inhibition,[4]; at 11.0 µM,84% (active)
same,growth inhibition,[4]; at 33.0 µM,95% (active)
same,growth inhibition,[4]; at 100.0 µM,82% (active)
same,growth inhibition,[5]; at 1.2 µM,1%
same,growth inhibition,[5]; at 3.7 µM,41%
same,growth inhibition,[5]; [16],40%
same,growth inhibition,[5]; at 11.0 µM,88% (active)
same,growth inhibition,[5]; at 33.0 µM,93% (active)
same,growth inhibition,[5]; [17],93% (active)
same,growth inhibition,[5]; at 100.0 µM,74% (active)
same,growth inhibition,[6]; at 1.2 µM,10%
same,growth inhibition,[6]; at 3.7 µM,37%
same,growth inhibition,[6]; [16],43%
same,growth inhibition,[6]; at 11.0 µM,89% (active)
same,growth inhibition,[6]; at 33.0 µM,93% (active)
same,growth inhibition,[6]; [17],94% (active)
same,growth inhibition,[6]; at 100.0 µM,77% (active)
same,growth inhibition,[7]; at 1.2 µM,-15%
same,growth inhibition,[7]; at 3.7 µM,37%
same,growth inhibition,[7]; at 11.0 µM,90% (active)
same,growth inhibition,[7]; at 33.0 µM,94% (active)
same,growth inhibition,[7]; at 100.0 µM,77% (active)
same,growth inhibition,[8]; [16],23%
same,growth inhibition,[8]; [17],98% (active)
same,growth inhibition,[8]; at 50.0 µM,82% (active)
same,growth inhibition,[9]; [16],17%
same,growth inhibition,[9]; [17],95% (active)
same,growth inhibition,[9]; at 50.0 µM,84% (active)
same,growth inhibition,[10]; at 1.2 µM,18%
same,growth inhibition,[10]; at 3.7 µM,33%
same,growth inhibition,[10]; [16],10%
same,growth inhibition,[10]; at 11.0 µM,87% (active)
same,growth inhibition,[10]; at 33.0 µM,91% (active)
same,growth inhibition,[10]; [17],98% (active)
same,growth inhibition,[10]; at 50.0 µM,84.9% (active)
same,growth inhibition,[10]; at 100.0 µM,74% (active)
same,growth inhibition,[11]; at 1.2 µM,-16%
same,growth inhibition,[11]; at 3.7 µM,2%
same,growth inhibition,[11]; at 11.0 µM,53%
same,growth inhibition,[11]; at 33.0 µM,88% (active)
same,growth inhibition,[11]; at 100.0 µM,79% (active)
same,growth inhibition,[12]; at 1.2 µM,15%
same,growth inhibition,[12]; at 3.7 µM,60%
same,growth inhibition,[12]; at 11.0 µM,85% (active)
same,growth inhibition,[12]; at 33.0 µM,95% (active)
same,growth inhibition,[12]; at 100.0 µM,78% (active)
same,growth inhibition,[13]; at 1.2 µM,18%
same,growth inhibition,[13]; at 3.7 µM,45%
same,growth inhibition,[13]; at 11.0 µM,82% (active)
same,growth inhibition,[13]; at 33.0 µM,92% (active)
same,growth inhibition,[13]; at 100.0 µM,78% (active)
same,growth inhibition,[14]; [16],58%
same,growth inhibition,[14]; [17],91% (active)
same,growth inhibition,[15]; at 1.2 µM,17%
same,growth inhibition,[15]; at 3.7 µM,31%
same,growth inhibition,[15]; at 11.0 µM,80% (active)
same,growth inhibition,[15]; at 33.0 µM,91% (active)
same,growth inhibition,[15]; at 100.0 µM,63%

# — PubChem BioAssay (NCI)
